Results on 89 molecules are retold here after paper PMC4336329 (PLoS ONE, 2015).

Screen size: about 310,000 compounds; about 14,000 (4.5%) showed an effect of 50% or more. The effect is printed as a negative number. This is one part of a sample in which strong results are shown more often than they occur.
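Note: peak tail current of the secondary pulse compared with the same well before compound.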

Chain of human ether-à-go-go-related gene (hERG) potassium channel (Q12809 whole entry, looked up): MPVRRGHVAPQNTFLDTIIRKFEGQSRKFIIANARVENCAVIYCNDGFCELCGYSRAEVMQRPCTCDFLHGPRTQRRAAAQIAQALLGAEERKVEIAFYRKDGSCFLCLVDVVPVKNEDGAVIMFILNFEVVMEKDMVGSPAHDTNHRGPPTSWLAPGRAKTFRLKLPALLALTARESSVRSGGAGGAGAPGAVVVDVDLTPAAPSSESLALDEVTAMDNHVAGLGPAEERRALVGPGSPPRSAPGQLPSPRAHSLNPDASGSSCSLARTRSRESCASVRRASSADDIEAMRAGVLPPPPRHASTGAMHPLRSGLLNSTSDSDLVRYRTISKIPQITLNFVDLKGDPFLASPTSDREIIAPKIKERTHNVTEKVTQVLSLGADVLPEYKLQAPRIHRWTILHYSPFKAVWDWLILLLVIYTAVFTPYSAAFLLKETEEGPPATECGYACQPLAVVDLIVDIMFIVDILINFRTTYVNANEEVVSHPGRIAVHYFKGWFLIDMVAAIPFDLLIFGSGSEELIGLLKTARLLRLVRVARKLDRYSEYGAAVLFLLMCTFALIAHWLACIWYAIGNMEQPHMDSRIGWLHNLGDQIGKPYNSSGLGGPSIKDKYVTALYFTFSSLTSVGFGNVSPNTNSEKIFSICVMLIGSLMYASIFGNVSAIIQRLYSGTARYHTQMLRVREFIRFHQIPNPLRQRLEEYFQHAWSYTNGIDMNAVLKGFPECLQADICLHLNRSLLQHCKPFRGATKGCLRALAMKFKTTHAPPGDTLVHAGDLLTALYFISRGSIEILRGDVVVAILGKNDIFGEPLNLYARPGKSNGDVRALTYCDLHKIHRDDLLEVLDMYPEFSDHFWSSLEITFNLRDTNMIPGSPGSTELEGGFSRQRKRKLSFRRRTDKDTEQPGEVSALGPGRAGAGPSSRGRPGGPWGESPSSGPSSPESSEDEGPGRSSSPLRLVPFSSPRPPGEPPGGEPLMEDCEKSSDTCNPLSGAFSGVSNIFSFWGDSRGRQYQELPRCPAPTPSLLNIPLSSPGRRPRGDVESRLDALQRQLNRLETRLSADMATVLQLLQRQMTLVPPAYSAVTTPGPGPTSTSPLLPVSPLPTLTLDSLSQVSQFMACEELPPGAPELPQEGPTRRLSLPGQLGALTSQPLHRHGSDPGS

The assay addresses human ether-à-go-go-related gene (hERG) potassium channel (human, UniProt Q12809). The experiment in a line: primary screen, population patch clamp on CHO cells stably expressing hERG; higher = less effect of the substance.
With `CC(C)CCn1c(=O)c2ccccc2n2c(CCC(=O)NCC3CCCO3)nnc12` (centres unmarked), the “hERG current change (%, negative = inhibition) at 10uM” value came out at -1.79%.
For `Cc1nn(-c2ccccc2)c2c1C(O)CC(C)(C)C2` (centres unmarked), the “hERG current change (%, negative = inhibition) at 10uM” value was found to be 17.8%.
As for `O=c1[nH]c2ccc(Cl)cc2c(-c2ccccc2)c1N1CCN(c2ccccn2)CC1`, the figure is 6.61%; as for `CN(C)CCn1c(C(=O)O)cc2ccccc21.Cl`, 14.6%; as for `CC(C)NCc1nnc(-c2ccc(Cl)cc2)o1`, 15.9%.
Consider `Nc1cc(=O)[nH]c(SCc2csc(-c3ccccc3)n2)n1`, for which the “hERG current change (%, negative = inhibition) at 10uM” value worked out at -3.63%.
With `Cc1ccc(S(=O)(=O)N/N=C/c2ccc(OS(=O)(=O)c3ccc(C)c([N+](=O)[O-])c3)cc2)cc1`, the “hERG current change (%, negative = inhibition) at 10uM” value was found to be 7.76%.
With `COc1ccc(CCNC(=O)C/C(C)=N/NC(=O)C23CC4CC(CC(C4)C2)C3)cc1OC` the figure was 11.7%; with `CCN1CCN(C(c2cccs2)C(C)NC(=S)Nc2cc(C)ccc2C)CC1` (centres unmarked), -68.5%.
Take `FC(F)(F)c1nc(N2CCCC2)ncc1-c1nnnn1-c1ccc(Cl)cc1`: the “hERG current change (%, negative = inhibition) at 10uM” value is listed as -4.4%.
As for `COc1cc(OC)cc(C(=O)NCC(=O)OC2CCCCC2=O)c1` (centres unmarked), the “hERG current change (%, negative = inhibition) at 10uM” value was -27.6%.
With `COc1cc(NC(=O)c2nccn2C)cc(C(=O)Nc2cccc(C(F)(F)F)c2)c1`, the “hERG current change (%, negative = inhibition) at 10uM” value is given as 5.31%.
As for `Cc1ccc(-c2csc(=S)n2CC(=O)OCC(=O)NC(C)C(C)C)cc1` (centres unmarked), the “hERG current change (%, negative = inhibition) at 10uM” value is reported as 3.12%.
As for `O=C(CNC(=O)c1ccccc1)OCc1cc(=O)n2cc(Br)ccc2n1`, the figure is -31.6%.
On to `COc1ccc(-c2nnc(SCC(=O)NC3CCCCC3)o2)cc1OC`, for which the “hERG current change (%, negative = inhibition) at 10uM” value came out at -9.47%.
With `N#Cc1nc(COc2cccc(Cl)c2)oc1NCc1ccncc1`, the “hERG current change (%, negative = inhibition) at 10uM” value is on record as -73.7%.
On to `CCc1ccc(CNC(=O)C2CCN(c3nnc(C)c4c(C)n(-c5ccc(C)cc5)nc34)CC2)cc1`, for which the “hERG current change (%, negative = inhibition) at 10uM” value was -1.17%.
Consider `COc1ccc(C(=O)C2CCCN(Cc3c(F)ccc(F)c3F)C2)c(OC)c1` (centres unmarked), for which the “hERG current change (%, negative = inhibition) at 10uM” value was -30.9%.
`Fc1cccc(Cl)c1-c1nnc2ccc(C(F)(F)F)cn12`: the “hERG current change (%, negative = inhibition) at 10uM” value is on record as 10.9%.
With `COc1ccc(OC)c(-c2nnc(SCC(=O)NC3CCCCC3)o2)c1`, the “hERG current change (%, negative = inhibition) at 10uM” value is given as -59.8%.
`CN(Cc1cn[nH]c1-c1ccc2c(c1)OCO2)C1CCOCC1`: the “hERG current change (%, negative = inhibition) at 10uM” value was 12.7%.
Regarding `COc1ccc(OCC(=O)N2CCC3(CC2)CC(=O)c2ccccc2O3)cc1`, the “hERG current change (%, negative = inhibition) at 10uM” value is reported as -88.9%.
As to `Cc1ccc(/C=N/Nc2ccc(Cl)c(C(=O)O)c2)s1`, the “hERG current change (%, negative = inhibition) at 10uM” value turned out to be 10%.
For the molecule `O=C(NCCc1ccc(F)cc1)C(=O)NCC1CCCN1S(=O)(=O)c1cccs1` (centres unmarked), the “hERG current change (%, negative = inhibition) at 10uM” value is given as -57.6%.
`CC(NC(=S)NC1CCCCC1)c1ccc(C(C)(C)C)cc1` (centres unmarked): the “hERG current change (%, negative = inhibition) at 10uM” value is recorded as 10.6%.
With `CCOc1ccc(N(CC(=O)Nc2c(C)n(C)n(-c3ccccc3)c2=O)S(=O)(=O)c2ccccc2)cc1` the figure was -55.2%.
Consider `Br.O=C(CN1C2=NCCCN2c2ccccc21)c1ccc([N+](=O)[O-])cc1`, for which the “hERG current change (%, negative = inhibition) at 10uM” value is given as -75.1%.
As for `O=C(CNC(=O)c1cccnc1)N/N=C/c1cccnc1`, the “hERG current change (%, negative = inhibition) at 10uM” value amounted to 8.4%.
For `COc1ccc(N2C(=O)CC(Nc3cccc(C(C)=O)c3)C2=O)cc1OC` (centres unmarked), the “hERG current change (%, negative = inhibition) at 10uM” value was 7.07%.
For `Cc1nc2ccccc2n1C1CCN(CC(=O)Nc2ccccc2Br)CC1`, the “hERG current change (%, negative = inhibition) at 10uM” value was -25%.
`CCc1nc2c(sc3nc4c(cc32)COC(C)(C)C4)c(=O)n1CCN(CC)CC`: the “hERG current change (%, negative = inhibition) at 10uM” value is -38.1%.
For `C=CCSc1nnc(COc2ccc(=O)n(-c3ccccc3)n2)n1CC`, the “hERG current change (%, negative = inhibition) at 10uM” value was -2.15%.
For `CN1CCN(CC(=O)Nc2ccc(Oc3ccccc3)cc2)CC1`, the “hERG current change (%, negative = inhibition) at 10uM” value was -47.5%.
`O=C(c1cnn2c1NC(c1ccc(Br)cc1)CC2C(F)(F)F)N1CCN(C23CC4CC(CC(C4)C2)C3)CC1` (centres unmarked): the “hERG current change (%, negative = inhibition) at 10uM” value is recorded as -7.5%.
With `COc1ccc(C(=O)c2cc([N+](=O)[O-])ccc2N2CCN(C)CC2)cc1` the figure was -58.2%; with `CN(Cc1nc2ccc(F)cc2[nH]1)Cc1c(C(=O)N(C)C)nc2ccc(Cl)cn12`, -43.3%; with `Cc1cc(SCC(=O)OCC(=O)N2CCN(C(=O)c3ccco3)CC2)c(C)cc1Br`, -50.2%.
On to `O=S(=O)(Cc1cc(-c2ccc(Cl)cc2)no1)c1ccccc1`, for which the “hERG current change (%, negative = inhibition) at 10uM” value is listed as 0.608%.
Turning to `Cc1cccc(OCC(O)CN2C(C)(C)CC(O)CC2(C)C)c1` (centres unmarked), the “hERG current change (%, negative = inhibition) at 10uM” value came to -33.2%.
For `CCN(CC)CCn1c(N)c(S(=O)(=O)c2ccccc2)c2nc3ccccc3nc21`, the “hERG current change (%, negative = inhibition) at 10uM” value is on record as -49.4%.
In the case of `COc1ccccc1C1CCN(Cc2c(C)[nH]c3ccccc23)CC1`, the “hERG current change (%, negative = inhibition) at 10uM” value is -64.4%.
As for `Cc1ccc(CNC(=O)C23CN(Cc4ccccc4)CC2C(c2ccc([N+](=O)[O-])cc2)=NO3)o1` (centres unmarked), the figure is -49.6%; as for `CCOC(=O)C1CCCN(c2nc3ccccc3nc2C(C#N)C(=O)OC(C)C)C1` (centres unmarked), 8.39%.
Consider `Cc1ccc(S(=O)(=O)Nc2ccc3c(c2)nc(CCN2CCCCC2)n3C)cc1`, for which the “hERG current change (%, negative = inhibition) at 10uM” value is reported as -63.6%.
Turning to `Cc1cc(N(C)Cc2ccccc2)nc2cc(O)ccc12`, the “hERG current change (%, negative = inhibition) at 10uM” value was -56.4%.
With `Cc1ccc(Cn2nnnc2CN2CCC(NC(=O)C(C)(C)C)CC2)cc1.Cl`, the “hERG current change (%, negative = inhibition) at 10uM” value was found to be 0.395%.
With `COC(=O)c1ccc(OCC(O)CN(CCO)CCO)cc1` (centres unmarked) the figure was -3.29%; with `COc1ccc(C2C(C#N)=C(N)Oc3n[nH]c(C)c32)cc1CN1CCN(c2ccc(F)cc2)CC1` (centres unmarked), -65.6%.
On to `COc1ccc(C(=O)Nc2cc(C)on2)cc1OC`, for which the “hERG current change (%, negative = inhibition) at 10uM” value is given as 10%.
As for `COc1ccc(C2N(c3cc(Cl)ccc3OC)C(=O)C3CCCN32)cc1OC` (centres unmarked), the figure is -4.91%; as for `CCOc1ccc(C(=O)NNC(=O)CCNC(=O)c2ccco2)cc1OC`, 12.9%; as for `O=C1C2CC=CCC2C(=O)N1c1nc2n(n1)C(c1ccccc1)CC(c1ccccc1)N2` (centres unmarked), -52.6%.
As for `CCCC/C(O)=C1\C(=O)CCCC1=NCCc1c(C)[nH]c2ccccc12`, the figure is -12%.
Turning to `CC(O/N=C/c1ccc(OC(F)F)cc1)C(=O)Nc1cccc(S(=O)(=O)N2CCOCC2)c1` (centres unmarked), the “hERG current change (%, negative = inhibition) at 10uM” value was -60.5%.
Consider `Cc1ccc(Cl)cc1NC(=O)CNCC(c1ccccc1)N(C)C.O=C(O)C(=O)O` (centres unmarked), for which the “hERG current change (%, negative = inhibition) at 10uM” value was -30.3%.
Consider `COc1ccccc1N1CCN(C(=O)Nc2cccc(C)c2)CC1`, for which the “hERG current change (%, negative = inhibition) at 10uM” value was found to be -3.99%.
With `CC(=O)C1=C(O)C(=O)N(c2ccc(O)cc2)C1c1ccc(Cl)cc1` (centres unmarked), the “hERG current change (%, negative = inhibition) at 10uM” value is 17.4%.
Regarding `O=c1cc[nH]c2c1ccc1cccnc12`, the “hERG current change (%, negative = inhibition) at 10uM” value is 21.5%.
With `CC(=O)N1c2ccc(S(=O)(=O)N3CCCC(C(=O)N4CCCCC4)C3)cc2CC1C` (centres unmarked), the “hERG current change (%, negative = inhibition) at 10uM” value worked out at 19.2%.
Take `CC1(C)CC(=O)C(C=NCC2CCN(C(=S)Nc3cccc(Cl)c3)CC2)=C(O)C1`: the “hERG current change (%, negative = inhibition) at 10uM” value is -62.4%.
As to `Cn1nccc1C(=O)N1CCCC(C(=O)c2ccc(C(F)(F)F)cc2)C1` (centres unmarked), the “hERG current change (%, negative = inhibition) at 10uM” value is listed as 6.14%.
`N#Cc1ccsc1NC(=O)CN1CCN(c2ccccc2O)CC1`: the “hERG current change (%, negative = inhibition) at 10uM” value was -4.95%.
Turning to `Cc1cccc(NC(=O)CSc2nc3ccccc3c3nc(CCc4c(C)n[nH]c4C)nn23)c1`, the “hERG current change (%, negative = inhibition) at 10uM” value is given as -9.44%.
As to `CCN(CC)CCNC(=O)c1cc2c(-c3cccc(OC)c3)nn(C)c2s1`, the “hERG current change (%, negative = inhibition) at 10uM” value was -31.8%.
With `CCCCOc1nc2ccccc2c(=O)n1-c1ccccc1`, the “hERG current change (%, negative = inhibition) at 10uM” value is given as -11.6%.
In the case of `COc1ccc(C2C(C#N)=C(N)Oc3c2c(C)nn3-c2ccccc2)cc1Cn1nc(C)c([N+](=O)[O-])c1C` (centres unmarked), the “hERG current change (%, negative = inhibition) at 10uM” value amounted to -4.96%.
Take `CN(C)CCN(C)Cc1c2ccccc2c(CN(C)CCN(C)C)c2ccccc12`: the “hERG current change (%, negative = inhibition) at 10uM” value is given as 0.802%.
Regarding `CN(CCOc1ccccc1)C(=O)CCc1c[nH]c2ccccc12.Cl`, the “hERG current change (%, negative = inhibition) at 10uM” value was -0.585%.
With `O=C(c1ccc([N+](=O)[O-])cc1[N+](=O)[O-])n1cnc2ccccc21`, the “hERG current change (%, negative = inhibition) at 10uM” value was determined as -16.4%.
For the molecule `CCCCCCCn1ccc(=N)cc1.I`, the “hERG current change (%, negative = inhibition) at 10uM” value is given as -14.7%.
With `Cc1cc(O)c(N)c(C)c1Cl.Cl` the figure was -4.7%; with `CCNc1nc(CSc2ccccc2)nc2sc(C)c(C)c12`, 1.64%; with `COc1ccc(S(=O)(=O)N(C)CC(=O)N2CCC(C)CC2)cc1Cl`, -0.646%.
With `COc1ccc([N+](=O)[O-])cc1N(CC(O)CN(CC(C)C)CC(C)C)S(=O)(=O)c1ccccc1` (centres unmarked) the figure was -1.91%.
In the case of `Cc1cc(OCC(=O)Nc2c(C)n(C)n(-c3ccccc3)c2=O)ccc1[N+](=O)[O-]`, the “hERG current change (%, negative = inhibition) at 10uM” value is listed as -23.5%.
Turning to `CCC(C(=O)OCCOCCN(CC)CC)c1ccccc1` (centres unmarked), the “hERG current change (%, negative = inhibition) at 10uM” value was 1.01%.
For the molecule `CCN(CC)CC#CCC(O)(c1ccccc1)c1ccc(Br)cc1.Cl` (centres unmarked), the “hERG current change (%, negative = inhibition) at 10uM” value is recorded as -50.1%.
As for `O=c1c(/C=N/O)c(Nc2ccccc2)nc2ccccn12`, the figure is -13.5%.
For the molecule `CCc1nnc(NC(=O)CSc2nnc(-c3ccco3)n2CC)s1`, the “hERG current change (%, negative = inhibition) at 10uM” value stood at 13.7%.
As for `CN(C)c1ccc(N/C=C/C(=O)c2ccco2)cc1`, the figure is 4.67%; as for `O=c1[nH]c2ccc(Cl)cc2c(-c2ccccc2)c1N1CCOCC1`, 2.46%; as for `CCCCNC(=O)C(C#N)c1nc2ccccc2nc1N1CCN(c2ccccc2F)CC1` (centres unmarked), 4.79%.
In the case of `Cc1ccccc1C(=O)N1CCC(C(=O)OCc2nc(N)nc(Nc3ccccc3)n2)CC1`, the “hERG current change (%, negative = inhibition) at 10uM” value is reported as -33.6%.
As to `S=c1[nH]nc(-c2cccs2)n1Cc1ccccc1`, the “hERG current change (%, negative = inhibition) at 10uM” value turned out to be 9%.
As to `O=C1CC(Cc2ccc(Cl)cc2)C(=O)N1c1ccccn1` (centres unmarked), the “hERG current change (%, negative = inhibition) at 10uM” value is on record as 1.83%.
With `CCCCCn1ccc(=N)cc1.I` the figure was 11.7%; with `O=C1OC(c2ccc(Br)cc2)=N/C1=C\N1CC2CC(C1)c1cccc(=O)n1C2` (centres unmarked), -45.2%.
For `COc1ccc(CNC(=O)c2cc(S(=O)(=O)N3CCCC3)cn2C)cc1`, the “hERG current change (%, negative = inhibition) at 10uM” value was 13.2%.
In the case of `CC(=O)c1ccc(-c2ccc(C(=O)NC3CCCCCC3)o2)cc1`, the “hERG current change (%, negative = inhibition) at 10uM” value is given as 26%.
